# Results reported in PubChem BioAssay (NCATS).
# Calls of active or inactive are those of the source. Calls follow the shape of the dose curve; as a rule, active = well fitted curve in the direction sought with a large enough effect; inconclusive = small, poorly fitted or top-dose-only effect, or another doubt; inactive = no such curve, though single readings can be large or run the other way.
# Test: Cellular Toxicity (caspase-3) BJ (AID 658)
# Settings: BJ fibroblasts, luminescence, normalized: DMSO 0%, staurosporine 100%; series mostly up to 91.7 µM
# From the text: NIH Chemical Genomics Center [NCGC]
# NIH Molecular Libraries Screening Centers Network [MLSCN]
# National Institutes of Environmental Health Sciences [NIEHS]
# National Toxicology Program [NTP]
# We have developed a 1536-well cell-based assay for quantitative high throughput screening (qHTS) against a number of cell lines to determine in vitro caspase 3/7 activity of small molecules. This particular assay uses BJ cell line which is derived from normal human foreskin fibroblast.
# NCGC Assay Protocol Summary:
# The Caspase-Glo 3/7 assay (Promega) is a homogeneous method to measure caspase-3 and caspase-7 activities in cultured cells. The quantitation of caspase 3/7 activity is based on the cleavage of a peptide-aminoluciferin substrate. After caspase cleaves the substrate the free aminoluciferin is liberated and serves as the substrate of luciferase, which generates the light. The luminescent signal is proportional to amount of caspase 3/7 activity present.
# Using the Caspase-Glo 3/7 assay, the amount of caspase 3/7 activity was measured in the BJ cell line with complete culture medium following compound treatment for 16 hours. The assay was performed in opaque white 1536-well plates. In the screen, staurosporine and tamoxifen were used as positive controls. Library compounds were measured for their ability to cause the activation of caspase 3/7 in the cell line, as reflected by an increase in luminescence signal, in a concentration-dependent manner. Data were normalized to the controls for basal activity (DMSO only) and 100% stimulation (10 uM staurosporine). AC50 values were determined from concentration-response data modeled with the standard Hill equation.
# qHTS protocol for caspase 3/7 assay in the BJ cells
# [Step] [Parameter] [Value] [Description]
# 1. Reagent; 5 uL; 1000 the BJ cells/well
# 2. Time; 5 hr; 37 °C incubation
# 4. Controls; 23 nL; Tamoxifen 0.23 uM to 100 uM & staurosporine 1.4 pM to 100 uM
# 5. Time; 16 hr; 37 °C incubation
# 6. Reagent; 5 uL; Caspase-Glo 3/7 reagent
# 7. Time; 1 hr; Room Temperature
# 8. Detection; Luminescence; Viewlux plate reader
# Keywords: caspase 3/7, apoptosis, the BJ cell line, luminescence, NTPHTS, NTPHTS_NCGC, NIEHS, EPA, DSSTox, MLSMR, MLSCN, NIH Roadmap, qHTS, NCGC
row,Structure (SMILES),outcome
1,Cc1ccc2c(c1[N+](=O)[O-])C(=O)c1ccccc1C2=O,inactive
2,Cc1cc([N+](=O)[O-])ccc1N,inactive
3,CCCCCCCN,inactive
4,Cc1ccco1,inactive
5,CC(C)(C)OC=O,inactive
6,CNC(=O)c1ccccc1,inactive
7,C=C(C)C(=O)OCC(C)C,inactive
8,C[C@@H]1CC2(OC[C@]3(C)O[C@H]23)O[C@H]2C[C@@]3(C)[C@@H]4CC[C@H]5C(C)(C)C(O[C@@H]6OC[C@@H](O)[C@H](O)[C@H]6O)CC[C@@]56C[C@@]46CC[C@]3(C)[C@@H]12 (stereo not given in full),inactive
9,O=C(Cl)c1c(Cl)cccc1Cl,inactive
10,COC(=O)CS,inactive
11,NC(N)=S,inactive
12,Cc1ccc(C)c([N+](=O)[O-])c1,inactive
13,Nc1cccc(N)c1,inactive
14,CCCCCCO,inactive
15,Cc1cccc([N+](=O)[O-])c1C(=O)O,inactive
16,CC(=O)OCc1ccco1,inactive
17,S=C([S-])NCCNC(=S)[S-].[Zn+2],inactive
18,Cc1cccc(C)c1O,inactive
19,NC(=O)c1ccccc1[N+](=O)[O-],inactive
20,O=C1OC(=O)c2c(Cl)c(Cl)c(Cl)c(Cl)c21,inactive

row,Structure (SMILES),outcome
1,Cc1ccc(Cl)cc1N,inactive
2,Cc1ccc(C)o1,inactive
3,Cc1ccc(C(C)(C)C)cc1,inactive
4,CC(=O)c1ccccn1,inactive
5,Cc1nc2ccc(Cl)cc2[nH]1,inactive
6,NS(=O)(=O)O,inactive
7,CC(C=O)Cc1ccc(C(C)(C)C)cc1 (stereo not given),inactive
8,CCCCC(CC)CNCC(CC)CCCC (stereo not given),inactive
9,CC(=O)Nc1ccc(N)cc1,inactive
10,O=C1OC(=O)c2cc([N+](=O)[O-])ccc21,inactive
11,Nc1cccc([N+](=O)[O-])c1,inactive
12,Clc1ccc(Cl)c(Cl)c1Cl,inactive
13,O=Cc1ccc(C(=O)O)cc1,inactive
14,FC(F)(F)c1ccccc1Cl,inactive
15,BrC(Br)C(Br)Br,inactive
16,O=Cc1c(Cl)cccc1Cl,inactive
17,CCOC(=O)OCC,inactive
18,CC=C(Cl)Cl,inactive
19,O=C(O)c1cccc(Cl)c1Cl,inactive
20,CCCCOCCOCCSC#N,inactive
